Results on 74 compounds are retold here after PubChem BioAssay AID651704 (Broad Institute, 2012).

SMILES strings stand for the structures. Where “and” joins values, the source holds several entries; their conditions need not be identical. Equal entries are not always repeated. Among all 350,000 compounds or so, about 1,600 (0.46%) were called active.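 How the source made its calls: active means every replicate reaching a set inhibition limit, whatever the replicate mean (cut at about 25% in these data); inconclusive means mean inhibition reaches that limit but some replicates miss it; inactive means the rest.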 The list comes from a sample in which actives are over-represented; it also holds similar structures and randomly drawn compounds.

In general, inhibition refers to the relative decrease from the control value, in per cent.

For this assay, the target named is Protein AF-9 (Homo sapiens) (UniProt P42568). The assay can be described thus: inhibitors of AF4 peptide binding to AF9, primary screen, biochemical, AlphaScreen, biotin-AF4 peptide, FLAG-AF9, single point (AID 651704).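 Further: 0% = plate neutral control median and 100% = total signal loss.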 The settings on record: at 10 µM, stronger effect = higher value. For orientation: In Alpha technology, singlet oxygen from a donor bead excites a nearby acceptor bead.
Protein AF-9 (Homo sapiens), sequence (P42568 whole entry, looked up): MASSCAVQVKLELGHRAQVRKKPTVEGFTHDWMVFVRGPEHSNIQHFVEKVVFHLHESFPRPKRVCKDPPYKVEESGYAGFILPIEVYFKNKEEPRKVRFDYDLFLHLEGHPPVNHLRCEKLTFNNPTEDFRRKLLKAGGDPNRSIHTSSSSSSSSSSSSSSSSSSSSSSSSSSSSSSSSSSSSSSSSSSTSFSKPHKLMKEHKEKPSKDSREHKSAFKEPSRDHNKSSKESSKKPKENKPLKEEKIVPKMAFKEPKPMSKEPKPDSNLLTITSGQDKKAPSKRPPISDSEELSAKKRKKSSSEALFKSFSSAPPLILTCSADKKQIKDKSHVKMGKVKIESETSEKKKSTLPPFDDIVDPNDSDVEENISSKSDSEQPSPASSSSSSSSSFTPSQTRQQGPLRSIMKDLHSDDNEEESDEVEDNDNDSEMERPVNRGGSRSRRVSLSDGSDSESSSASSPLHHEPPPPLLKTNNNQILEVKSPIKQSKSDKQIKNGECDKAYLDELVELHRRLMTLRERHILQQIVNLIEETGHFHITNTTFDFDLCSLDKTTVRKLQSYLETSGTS
In the case of `Cc1ccc2cc(C)c(N3CCN(c4ccc(F)cc4)CC3)nc2c1`, the inhibition is -1.83% (inactive). The same measure for `O=S(=O)(NC1CCCCC1N1CCC(O)CC1)c1ccc(Cl)cc1` (centres undefined): 3.3% (inactive). Turning to `COc1ccc(NC(=O)Nc2ccc3c(c2)[C@H]2C[C@H](CC(=O)NC4CCCC4)O[C@@H](CO)[C@H]2O3)cc1`, the inhibition is 0.232% (inactive). In the case of `COc1ccc(CNC(=O)C[C@@H]2CC[C@H](NC(=O)c3cccc(F)c3)[C@H](CO)O2)cc1` it was 0.518% (inactive); in that of `CO[C@@H]1CN(C)C(=O)c2ccc(NC(=O)c3ccccc3F)cc2OC[C@@H](C)N(CC2CCOCC2)C[C@H]1C`, 1.64% (inactive); in that of `COc1ccccc1NC(=O)N1CC(=O)N2[C@H](CO)[C@@H](c3ccc(C#Cc4ccc(F)cc4)cc3)[C@H]2C1`, 2.6% (inactive). Take `CC(O)c1ccc(OCCN(C)c2ccccn2)cc1` (centres undefined): the inhibition was -3.42% (inactive). As to `Cc1cc(Nc2ccc(C(=O)N3CCCCC3)cc2)c2cccc(C)c2n1`, the inhibition was -1.38% (inactive).

On to `CC(=O)c1c(N2CCOCC2)nc(=S)n(-c2cc(C)ccc2C)c1C`, for which the inhibition was 11.8% (inactive). In the case of `COc1ccc2c3c(n(C)c2c1)[C@@H](CO)N(C(C)=O)CC31CCN(Cc2nccs2)CC1` it was 3.54% (inactive); in that of `COc1ccc(NC(=S)NCC2CCN(c3ccc(OC)cc3)C2)cc1` (centres undefined), 28.9% (active). For the compound `Cc1ccc(S(=O)(=O)NCC[C@H]2CC[C@H](NC(=O)c3ccccn3)[C@H](CO)O2)cc1`, the inhibition was 1.07% (inactive). Take `CCN(CC)c1ccc(/C=N/NC(=O)c2cnccn2)c(O)c1`: the inhibition is -1.45% (inactive).

Regarding `COc1ccccc1-c1ccc([C@H]2[C@@H](CO)N(CC3CC3)C23CN(S(C)(=O)=O)C3)cc1`, the inhibition was 0.485% (inactive). For `CO[C@@H]1CN(C)C(=O)c2ccc(NC(=O)C3CCCC3)cc2OC[C@H](C)NC[C@@H]1C`, the inhibition was -0.502% (inactive). With `C=CCOC(=O)[C@H]1[C@@H]2C(=O)O[C@@H](c3ccccc3)[C@@H](c3ccccc3)N2[C@@H](c2ccc(OCCOC(=O)[C@H]3C[C@H]4C(=O)NCC(=O)N4[C@H]3c3ccc(O)cc3)cc2)[C@]12C(=O)Nc1ccccc12`, the inhibition is 0.736% (inactive).

Consider `O=C(NCc1ccccc1)C1CCCN(c2nc3ccsc3c(=O)s2)C1` (centres undefined), for which the inhibition is -3.41% (inactive). In the case of `CCCC(C)NC(=O)C1CCN(C(=O)C2CC(=O)N(c3ccc(C)cc3)C2)CC1` (centres undefined) it was -6.07% (inactive); in that of `Cc1cc(Nc2ccc(N3CCOCC3)cc2)c2cccc(C)c2n1`, 7.78% (inactive). The same measure for `COCC#Cc1ccc([C@@H]2[C@H]3CN(C(=O)C4CCOCC4)CC(=O)N3[C@H]2CO)cc1`: -0.325% (inactive); for `CCNC(=O)C[C@H]1CC[C@@H](NC(=O)C2CCOCC2)[C@@H](CO)O1`: 1.25% (inactive). In the case of `Cc1cccc(OCC(O)CN2CCN(S(=O)(=O)c3ccc(C)cc3C)CC2)c1` (centres undefined), the inhibition was 35.7% (active). Turning to `CO[C@@H]1CN(C)C(=O)c2cc(NS(=O)(=O)c3ccccc3C)ccc2OC[C@@H](C)N(S(C)(=O)=O)C[C@@H]1C`, the inhibition was -4% (inactive). As for `C[C@@H]1CCCCO[C@H](CN(C)C(=O)Nc2ccc(C(F)(F)F)cc2)[C@@H](C)CN([C@@H](C)CO)C(=O)c2cc(NS(=O)(=O)c3cccs3)ccc2O1`, the inhibition is 2.48% (inactive).

Consider `Cc1ccc2c(c1)C1CN(C)CCC1N2C(=S)Nc1ccc(OC(F)F)cc1` (centres undefined), for which the inhibition is 5.25% (inactive). The same measure for `COc1ccccc1-c1cnc2c(c1)C(=O)N([C@H](C)CO)C[C@H](C)[C@@H](CN(C)CC1CCOCC1)O2`: -1.31% (inactive); for `CC(C)=CCCC1(C)C=Cc2c(ccc3c2[nH]c2cc(O)c(C)cc23)O1` (centres undefined): 26.9% (active); for `COc1cccc(S(=O)(=O)Nc2ccc3c(c2)[C@H]2C[C@H](CC(=O)O)O[C@H](CO)[C@H]2O3)c1`: -1.01% (inactive).

As for `C[C@@H]1CN([C@H](C)CO)C(=O)Cc2cc(N(C)C)ccc2O[C@@H]1CN(C)Cc1ccccc1`, the inhibition is 3.48% (inactive). In the case of `COc1ccc(NS(=O)(=O)c2cc3c(cc2C)N(C(C)=O)CCO3)cc1`, the inhibition is 52.8% (active). Regarding `C[C@@H]1CCCCO[C@@H](CN(C)Cc2ccncc2)[C@H](C)CN([C@H](C)CO)C(=O)c2cc(N(C)C)ccc2O1`, the inhibition was 1.48% (inactive). Take `C[C@H](CO)N1C[C@H](C)[C@H](CN(C)Cc2ccc3c(c2)OCO3)OCCCC[C@H](C)Oc2ccc(NC(=O)c3ccccc3)cc2C1=O`: the inhibition is 4.39% (inactive).

Turning to `C[C@H]1CN([C@@H](C)CO)C(=O)c2c(c3ccccc3n2C)-c2ccccc2CO[C@@H]1CN(C)Cc1ccc2c(c1)OCCN2C`, the inhibition was 34.3% (active). Take `CC(C)NC(=O)N(C)C[C@H]1OCCCC[C@H](C)Oc2ccc(NS(=O)(=O)c3ccc(Cl)cc3)cc2C(=O)N([C@@H](C)CO)C[C@H]1C`: the inhibition was -0.682% (inactive). The same measure for `CC(=O)c1ccc(OCC(O)CN2CCN(S(=O)(=O)c3cccc(Br)c3)CC2)cc1` (centres undefined): 0.541% (inactive); for `COc1ccc2c3c([nH]c2c1)[C@H](CO)N(Cc1cccc(F)c1)CC31CCN(CC2CC2)CC1`: 35.1% (active); for `CN(C)C(=O)C[C@H]1C=C[C@@H](NC(=O)c2ccc(F)cc2)[C@@H](CO)O1`: -2.41% (inactive).

`O=C(CNC(=O)OCc1ccccc1)NC1CCCCNC1=O` (centres undefined): the inhibition is 48% (active). For the compound `C[C@H](CO)N1C[C@H](C)[C@@H](CN(C)Cc2ccc(Oc3ccccc3)cc2)Oc2ccc(NS(=O)(=O)c3ccc(F)cc3)cc2CC1=O`, the inhibition is 1.77% (inactive). In the case of `CO[C@@H]1CN(C)C(=O)c2ccc(NC(=O)C3CC3)cc2OC[C@H](C)N(C(=O)c2ccccc2)C[C@@H]1C` it was -0.663% (inactive). In the case of `O=C(Nc1nnc(COc2ccccc2)s1)Nc1ccccc1F` it was 36% (active).

Regarding `O=C(C[C@H]1CC[C@H]2[C@@H](COC[C@H](O)CN2C(=O)c2ccncc2)O1)NCc1cc(F)cc(F)c1`, the inhibition was -16% (inactive). With `O=C(C[C@@H]1CC[C@H](NC(=O)c2ccncc2)[C@@H](CO)O1)Nc1ccc(-c2ccccc2)cc1`, the inhibition was -2.25% (inactive). Regarding `O=C(Nc1ccccc1)C1CCN(C(=O)c2ccc(Br)cc2)CC1`, the inhibition is -2.26% (inactive).

`COc1ccc(S(=O)(=O)Nc2ccc3c(c2)CC(=O)N([C@@H](C)CO)C[C@@H](C)[C@@H](CN(C)Cc2ccc(C(=O)Nc4ccccc4N)cc2)O3)cc1`: the inhibition is -0.302% (inactive). Take `CCCNC(=O)N1C[C@H](C)[C@@H](OC)CN(C)C(=O)c2ccc(NC(=O)CC)cc2OC[C@@H]1C`: the inhibition is -2.2% (inactive). Consider `C#CCOCCOCCOCCNc1nc(N2CCN(C(=O)[C@H](CCC(=O)O)n3cc(C(N)CO)nn3)CC2)nc(N2CCN(C(=O)[C@H](Cc3ccc(O)cc3)n3cc(C(N)[C@H](C)CC)nn3)CC2)n1` (some centres undefined), for which the inhibition was 2.1% (inactive). In the case of `CN(C)C(=O)c1cccc(-c2cnc3c(NC=O)cc(-c4ccc(F)cc4)cn23)c1`, the inhibition was 3.38% (inactive).

With `Cn1cnc(S(=O)(=O)N2C[C@H](O)COC[C@@H]3O[C@H](CC(=O)NC4CCCC4)CC[C@H]32)c1`, the inhibition was -0.241% (inactive). On to `COc1ccc2c3c(n(C)c2c1)[C@H](CO)N(C(=O)Nc1cccc(F)c1)CC31CN(Cc2nccs2)C1`, for which the inhibition was 7.77% (inactive). On to `COc1ccccc1S(=O)(=O)N(C)C[C@@H]1Oc2cc(C#CCC3CCCC3)ccc2S(=O)(=O)N([C@H](C)CO)C[C@H]1C`, for which the inhibition is 2.17% (inactive). In the case of `O=C(Nc1c[nH]c(=O)[nH]c1=O)OCc1ccccc1` it was 2.62% (inactive). For `O=C(O)c1ccc(N/N=C/c2cn(-c3ccccc3)nc2-c2cccs2)cc1`, the inhibition is 3.91% (inactive). In the case of `O=S(=O)(NC1CCCCC1N1CCN(c2ccccc2F)CC1)c1ccccc1` (centres undefined) it was 5.55% (inactive); in that of `O=C(NCCc1cccc(F)c1)C1CCCN(c2nc3ccccc3s2)C1` (centres undefined), 39.3% (active); in that of `C/C(=N\NC(=O)c1ccccc1F)c1ccccn1`, -1.33% (inactive).

As for `CN1CCN(CCNC(=O)Nc2ccc([N+](=O)[O-])cc2)CC1`, the inhibition was -2.1% (inactive). In the case of `CCNC(=O)C[C@@H]1CC[C@@H]2[C@H](COC[C@H](O)CN2S(=O)(=O)c2ccc(Oc3ccccc3)cc2)O1` it was -1.5% (inactive); in that of `CC(=O)Nc1cc(-c2ccc(N3CCN(C)CC3)cc2)cn2c(-c3ccc(F)cc3)cnc12`, 26.2% (active). With `Cc1ccc(S(=O)(=O)N2C[C@H](O)COC[C@@H]3O[C@@H](CC(=O)NCC4CCCCC4)CC[C@H]32)cc1`, the inhibition was 27% (active). For `CC=Cc1ccc2n(c1=O)C[C@H]1[C@H](CO)[C@@H](C(=O)NC3CCCC3)[C@@H]2N1C(=O)c1cnccn1` (mixture of isomers), the inhibition was -3.71% (inactive). Take `COc1ccccc1N(CC(=O)Nc1ccccc1C(=O)N1CCCC1)S(C)(=O)=O`: the inhibition was 50.9% (active). Turning to `COc1ccc2c3c(n(C)c2c1)[C@@H](CO)N(Cc1ccncc1)CC31CN(C(=O)C2CCCCC2)C1`, the inhibition is -2.52% (inactive). Turning to `C[C@@H]1CN([C@@H](C)CO)C(=O)c2c(c3ccccc3n2C)-c2ccccc2CO[C@@H]1CN(C)Cc1cccc(C(=O)O)c1`, the inhibition is -2.44% (inactive). In the case of `COC(=O)[C@H]1[C@H]2C[C@H]3c4[nH]c5ccccc5c4CCN3C[C@@H]2CC[C@@H]1O` it was 10.9% (inactive) and 1.82% (inactive); in that of `O=C(c1ccc(F)cc1)n1c(=S)nc2ccccn21`, 37.5% (active). The same measure for `COc1ccc(N2CCC(CNC(=S)Nc3c(C)cccc3C)C2)cc1` (centres undefined): 18.6% (inactive); for `Cc1ccccc1C(=O)N1CCN(c2ccc(NC(=O)c3cccs3)cc2)CC1`: 0.817% (inactive); for `C[C@@H]1CN([C@@H](C)CO)C(=O)CCCn2cc(nn2)CO[C@H]1CN(C)Cc1ccc(C(=O)O)cc1`: -0.624% (inactive). Consider `Nc1ccccc1C(=O)NC1CCCCNC1=O` (centres undefined), for which the inhibition was -2.44% (inactive). In the case of `Cc1ccc(S(=O)(=O)N2C[C@@H](O)COC[C@@H]3O[C@H](CC(=O)NCCCN(C)C)CC[C@H]32)cc1`, the inhibition is -2.12% (inactive). In the case of `Cc1cc2c(cc1C)NC1(C[C@H]3CCC(=O)N4CC[C@@H](C1)[C@@H]34)C(=NC(C)(C)CC(C)(C)C)N2` (some centres undefined) it was 54.9% (active); in that of `COc1cccc(NC(=O)N[C@@H]2CC[C@H](CC(=O)NCc3ccccn3)O[C@H]2CO)c1`, -1.32% (inactive). Consider `CN(C)CCNC(=O)c1ccc(-c2cn3c(-c4ccc(Oc5ccccc5)cc4)cnc3cn2)cc1`, for which the inhibition is 34.2% (active).
